Where “and” joins values, the source holds several entries; their conditions need not be identical. Equal values may be shown once. The panel holds about 79,000 compounds, 15% with a hit somewhere; the sample as a whole holds those more often. Calls of active or inactive are those of the source. No stated cut-off is given here; in the data, active means growth inhibition above about 70%; inactive means the rest. Where a SMILES comes first, the peptide text is derived from it. [ ]: non-standard residue; d: D form. The star is where a group is joined. Cbz = O=C(OCc1ccccc1)*; Nva = CCC[CH](N)C(=O)O
Experiments:
[1] = NCI Yeast Anticancer Drug Screen. Data for the rad50 strain (AID 155);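 further: 0% = growth of vehicle-only cultures of the same strain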; conditions: S. cerevisiae rad50 strain growth inhibition, active compounds read high; at 50.0 µM unless noted
Summary of the method: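 Relative growth inhibition (compound vs vehicle) was measured in yeast with a defined repair-gene alteration.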

[2] = NCI Yeast Anticancer Drug Screen. Data for the mec2-1 strain (AID 157); conditions: S. cerevisiae mec2-1 strain, active compounds read high; at 50.0 µM unless noted
Summary of the method: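 Test agents were screened against the mec2-1 yeast strain, with defined DNA repair or cell cycle alteration. Growth was scored as inhibition against vehicle-only controls.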

[3] = NCI Yeast Anticancer Drug Screen. Data for the sgs1 mgt1 strain (AID 161);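 further: 0% = growth of cultures given vehicle only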; conditions: S. cerevisiae sgs1 mgt1 strain, active compounds read high; at 50.0 µM unless noted
Summary of the method: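 Mutant yeast exposed to compound; growth scored against vehicle-only wells.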

[4] = NCI Yeast Anticancer Drug Screen. Data for the cln2 rad14 strain (AID 165);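 further: 0% = growth equal to vehicle treated cultures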; conditions: S. cerevisiae cln2 rad14 strain, active compounds read high; at 50.0 µM unless noted
Summary of the method: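 Growth of compound-exposed yeast (cln2 rad14 genotype) measured and expressed as inhibition relative to vehicle.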

[5] = NCI Yeast Anticancer Drug Screen. Data for the bub3 strain (AID 167); conditions: S. cerevisiae bub3 mutant strain, active compounds read high; at 50.0 µM unless noted
Summary of the method: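 Screening used yeast with an engineered genetic alteration affecting cell cycle control. Compound-exposed cultures were compared with vehicle cultures, and reduced growth was taken as inhibition.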

[6] = NCI Yeast Anticancer Drug Screen. Data for the mlh1 rad18 strain (AID 175); conditions: S. cerevisiae mlh1 rad18 strain growth inhibition, active compounds read high; at 50.0 µM unless noted
Summary of the method: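 In this whole-cell yeast screen, a strain with altered DNA damage repair is challenged with compound, and its growth is measured against matched vehicle-treated controls.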

Measured: growth inhibition

COc1ccc(O)cc1C=O
inactive: [1] -6.4% | [2] -7.05% | [3] -10.6% | [4] 4% | [5] -7.35% | [6] -4.75%

O=C(OC(C1COCO1)C(O)C1COCO1)c1ccccc1 (centres undefined)
inactive: [1] 5.65% | [2] -8.85% | [3] 9.05% | [4] -1.85% | [5] 28.4% | [6] 17.4%

Cc1nn(C(=O)Cc2ccccc2)c2c1C(c1ccc(Cl)cc1)SC(N)=N2 (centres undefined)
inactive: [1] -30.1% | [2] -31.5% | [3] -29.1% | [4] 6.45% | [5] -23.6% | [6] -25.1%

CC(CC(C)C(=O)O)C(=O)O (centres undefined)
inactive: [1] -13.5% | [2] -28.2% | [3] -24.1% | [4] 0.4% | [5] -47.8% | [6] 3.25%

COC(=O)C(=O)C1CCCC(C)(c2ccccc2)C1 (centres undefined)
inactive: [1] -0.1% | [2] 2.05% | [3] -5.05% | [4] 0.2% | [5] 1.7% | [6] -4.7%

Cc1ccc(OCCC(=O)O)cc1
inactive: [1] 6.9% | [2] -6.15% | [3] -11.2% | [4] -63.5% | [5] -26.6% | [6] -1.65%

CN1C(=O)N(c2cc(Cl)cc(Cl)c2)C(=N)C1=S
inactive: [1] 7.1% | [2] 1.75% | [3] 17.6% | [4] -3.1% | [5] 32.5% | [6] 37.5%

CC1=CC(=O)[C@@H](O)[C@@]2(C)C1C[C@H]1OC(=O)[C@H](C/C=C(/C)C(C)C)[C@H]3C(C)C(O)C4(O)OC[C@@]31C42 (some centres undefined)
active: [1] 76.8% | [2] 77.9% | [3] 72% | [4] 81.7% | [5] 80% | [6] 76.5%

CC1=CCC2C(C)(C)CCCC2(C)C1COC1OC(OCC2C(C)=CCC3C(C)(C)CCCC23C)C2C1=CCC1C(C)(C)CCCC21C (centres undefined)
active: [1] 90% | [2] 89.2% | [3] 84.1% | [4] 89.6% | [5] 89.2% | [6] 88%

Cc1cnc2ccccc2n1 (tested in a mixture with another compound)
inactive: [1] -1.5% | [2] 4.35% | [3] -5.25% | [4] 8% | [5] -2.1% | [6] 24.8%

Cc1c2noc1CCCCCCCCCCC2
inactive: [1] 18.9% | [2] 20% | [3] 3.6% | [4] -4.15% | [5] -13.7% | [6] 17.9%

N#CC(C(=O)CCC(=O)NCCc1ccccc1)c1nc2ccccc2s1 (centres undefined)
inactive: [1] -11.9% | [2] -6.05% | [3] -10.8% | [4] -10.1% | [5] 4.8% | [6] 4.55%

CCCCCCNC(=O)CCN(C(=O)O)S(=O)(=O)c1ccc(NC(=O)c2ccccc2)cc1
inactive: [1] 11.7% | [2] -3.45% | [3] 8.6% | [4] 17.7% | [5] 7.4% | [6] -1.45%

O=C1C(Br)=C[C@H]2C3C=CC(Br)(C3=O)[C@@H]12 (some centres undefined)
inactive: [1] 20.8% | [2] 14.9% | [3] 14.9% | [4] 25.2% | [5] 15.6% | [6] 23.6%

O=C(O)C(F)(F)C(F)(F)C(F)(F)F
inactive: [1] 5.95% | [2] -2.3% | [3] -6.75% | [4] 14.6% | [5] 1.15% | [6] 3.25%

CC(=O)O[C@@H]1C(=O)C=C(C)[C@@H]2[C@@H](OC(=O)C=C(C)C)[C@H]3OC(=O)C[C@H]4[C@@H](C)[C@@H](O)[C@]5(O)OC[C@]34[C@H]5[C@@]12C
active: [1] 87.4% | [2] 71.5% | [3] 71.8% | [4] 88.5% | [5] 79.5% | [6] 91.8%

O=C(O)C1=CCCc2ccc3ccccc3c21
inactive: [1] 10.2% | [2] 6% | [3] 0.2% | [4] -20.4% | [5] -27.9% | [6] 6.25%

C[Si](C)(C)Cn1cccc1
inactive: [1] -7.5% | [2] 8.9% | [3] 5% | [4] -37.6% | [5] -1.15% | [6] -8.85%

O=C(O)COc1ccc(NC(=O)COc2ccc(Cl)c(Cl)c2)cc1
inactive: [1] 8.8% | [2] -10% | [3] -28.9% | [4] -30.1% | [5] 2.75% | [6] 15.1%

CCS(=O)(=O)/C=C/c1cccs1
inactive: [1] -9.1% | [2] -7.95% | [3] -8.65% | [4] -47.6% | [5] 4.8% | [6] -17.6%

O=C(c1ccc(-c2ccccc2)cc1)c1ncc(-c2ccc(-c3ccccc3)cc2)[nH]1
inactive: [1] 15.5% | [2] 10.7% | [3] 17.1% | [4] -4% | [5] 19.1% | [6] 21.3%

Cc1cc(C)c2c(c1)CC(C)(C)CC2=O
inactive: [1] 4% | [2] -7.95% | [3] -1.1% | [4] 2.5% | [5] -4.55% | [6] -2.6%

NC(=S)N/N=C/c1ccc(N)cn1
inactive: [1] -4.2% | [2] 17% | [3] -0.5% | [4] 0.25% | [5] 8.15% | [6] -8.8%

CCCOC(=O)C1C(=O)CC(c2ccccc2)C1c1ccccc1 (centres undefined)
inactive: [1] 1.95% | [2] -2.05% | [3] 1.3% | [4] -4.15% | [5] 1.25% | [6] -0.4%

CCOC(=O)C(=CN1CCNC1=S)C(=O)OCC
inactive: [1] -30.6% | [2] -33.6% | [3] -25.6% | [4] -1.6% | [5] -15.8% | [6] -3.85%

O=C1/C(=C\c2ccccc2)Sc2cc[nH]c21
inactive: [1] 13.5% | [2] 1.3% | [3] 4.5% | [4] -1.95% | [5] -1.85% | [6] 17.2%

CCOC(=O)C(C)N1C(=O)c2ccccc2C1=O (centres undefined)
inactive: [1] 6.4% | [2] -20.4% | [3] -22% | [4] 13.3% | [5] 21.4% | [6] 0.55%

CCCC(NC(=O)OCc1ccccc1)C(=O)NC(CC(C)C)C(N)=O (centres undefined) (Cbz-[Nva]-Leu-NH2; configuration not given here)
inactive: [1] 12.9% | [2] 2.35% | [3] 5% | [4] 22.2% | [5] 6.55% | [6] 5.15%

CN1c2ccccc2N(C(=O)c2ccc(Cl)cc2)C(CC(=O)O)c2cccn21 (centres undefined)
inactive: [1] 43.1% | [2] 31.1% | [3] 23.3% | [4] 44.8% | [5] 38.5% | [6] 29.2%

Cc1ccc(N2CC(=O)N3CCCC(C)N3C(=O)C2)cc1 (centres undefined)
inactive: [1] 26% | [2] 8.85% | [3] 14.8% | [4] 15.8% | [5] 7.05% | [6] 10.4%

O=C1/C(=C/c2cccc([N+](=O)[O-])c2)Cc2ccccc21
inactive: [1] 12.7% | [2] -5.9% | [3] 5.65% | [4] 14.1% | [5] 17.6% | [6] 5.05%

Nc1ccc(Cc2cc([N+](=O)[O-])cc([N+](=O)[O-])c2)cc1
inactive: [1] 3.15% | [2] -1.75% | [3] 11.4% | [4] -42% | [5] 15.3% | [6] -29.8%

CC(O)C(O)CC(/C=N/NC(=O)c1ccccc1)=N/NC(=O)c1ccccc1 (centres undefined)
inactive: [1] 3.55% | [2] 4.25% | [3] -14.6% | [4] -7.55% | [5] -0.75% | [6] 2.8%

C=C1C2CCC(C2)C1(C)CC/C=C(/C)CO (centres undefined) (tested in a mixture with another compound)
inactive: [1] 34.4% and 47.7% | [2] 9.65% and 7.15% | [3] 33.2% and 41.6% | [4] 20.2% and 7.3% | [5] 35.5% and 19.8% | [6] 16.4% and 26.4%

Cc1ccc(OCC2OC(n3cnc4c(Cl)ncnc43)CC2Oc2ccc(C)cc2)cc1 (centres undefined)
inactive: [1] -1.2% and 20.8% | [2] -10.2% and 3.5% | [3] 0.05% and 45% | [4] -6.6% and 15.3% | [5] -5.6% and 34% | [6] -32.6% and -25.1%

COc1cccc(N2C(=O)C3c4[nH]c5ccc(C)cc5c4C4CCC(C)CC4C3C2=O)c1 (centres undefined)
inactive: [1] -10.7% | [2] -27.4% | [3] -29.1% | [4] -6.5% | [5] -23.1% | [6] -13.4%

O=C(O)CC(CS(=O)O)C(=O)O (centres undefined)
inactive: [1] -9.65% | [2] -11.2% | [3] -13.4% | [4] 1.05% | [5] 1.15% | [6] -3.7%

OCC1C(CO)C2CC1C1N=NN(c3ccccc3)C21 (centres undefined)
inactive: [1] -4.8% | [2] 4.3% | [3] 8.25% | [4] -11.9% | [5] -0.35% | [6] -13.3%

CCN(CC)C(=O)c1c(N2CCOCC2)cc(N(CC)CC)oc1=O
inactive: [1] -10.2% | [2] -8.25% | [3] -46.6% | [4] -8.85% | [5] -37.9% | [6] -40.6%
